# In ChEMBL document CHEMBL4808148, “HDAC6 screening dataset using tau-based substrate in an enzymatic assay yields selective inhibitors and activators” (2021):
# Several values for one entry are separate records, joined by “and”; a condition that tells them apart may be missing. Identical values can stand only once. About 150 (2.7%) of roughly 5,600 compounds showed an effect of 50% or more. The sample holds strong results, similar compounds and a random draw of the others, so the mix is not that of the screen. Positions of bridges follow the written chain, without caps; N, C: chain ends. Non-standard residues stand in square brackets, D forms with d. Residues, ends and D or L forms follow the SMILES beside them. *: point of attachment. NMeF = CN[C@@H](Cc1ccccc1)C(=O)O; X4 = CCC(C)C(N)C1=NC(C(=O)*)CS1; dOrn = NCCC[C@@H](N)C(=O)O
# Experiments:
# [1] = molecular target: T1, Protein deacetylase HDAC6 (Homo sapiens) (UniProt Q9UBN7); conditions: at 10 µM
# T1 sequence (whole entry): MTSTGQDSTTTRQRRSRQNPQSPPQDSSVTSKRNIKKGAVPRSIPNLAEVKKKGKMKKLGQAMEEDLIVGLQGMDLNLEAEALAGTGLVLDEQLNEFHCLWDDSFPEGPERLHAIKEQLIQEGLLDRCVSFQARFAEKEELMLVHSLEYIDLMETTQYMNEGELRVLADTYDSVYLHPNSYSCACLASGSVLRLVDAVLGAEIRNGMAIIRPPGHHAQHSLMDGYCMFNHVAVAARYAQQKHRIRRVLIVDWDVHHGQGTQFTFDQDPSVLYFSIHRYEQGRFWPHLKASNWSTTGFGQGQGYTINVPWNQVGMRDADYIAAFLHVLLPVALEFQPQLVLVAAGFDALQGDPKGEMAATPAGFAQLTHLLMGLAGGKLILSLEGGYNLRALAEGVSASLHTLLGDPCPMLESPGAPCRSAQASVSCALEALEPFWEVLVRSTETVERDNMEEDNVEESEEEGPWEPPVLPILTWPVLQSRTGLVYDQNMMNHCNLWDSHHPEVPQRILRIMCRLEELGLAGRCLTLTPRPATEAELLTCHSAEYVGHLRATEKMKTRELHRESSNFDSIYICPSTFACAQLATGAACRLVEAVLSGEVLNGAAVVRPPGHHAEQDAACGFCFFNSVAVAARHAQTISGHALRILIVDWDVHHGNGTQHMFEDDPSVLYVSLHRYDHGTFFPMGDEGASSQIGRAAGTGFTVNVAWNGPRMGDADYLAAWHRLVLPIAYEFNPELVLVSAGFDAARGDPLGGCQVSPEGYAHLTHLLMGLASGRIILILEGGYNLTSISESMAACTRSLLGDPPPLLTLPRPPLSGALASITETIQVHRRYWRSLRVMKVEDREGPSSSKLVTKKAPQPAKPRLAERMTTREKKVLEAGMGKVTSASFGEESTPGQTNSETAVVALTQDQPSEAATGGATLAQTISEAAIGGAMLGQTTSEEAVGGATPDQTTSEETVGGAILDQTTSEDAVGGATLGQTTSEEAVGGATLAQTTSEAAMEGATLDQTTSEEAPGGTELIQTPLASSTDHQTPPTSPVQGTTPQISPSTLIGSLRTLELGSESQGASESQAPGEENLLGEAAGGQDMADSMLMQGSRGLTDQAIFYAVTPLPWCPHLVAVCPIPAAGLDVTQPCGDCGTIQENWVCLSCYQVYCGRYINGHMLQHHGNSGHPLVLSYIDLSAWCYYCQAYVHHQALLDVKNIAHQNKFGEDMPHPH
# [2] = molecular target: Protein deacetylase HDAC6 (Homo sapiens) (UniProt Q9UBN7); conditions: at 10 µM; remark: listed apart in the source
Compound,inhibition [1] [%],inhibition [2]
CN1C(=O)N(c2cc(Cl)cc(Cl)c2)C(=O)[C@@]1(C)Cc1ccc(Br)cc1,-0.75,
CCOCc1cc(OC)c(-c2ccc(C[C@H](NC(=O)c3c(F)cccc3F)C(=O)O)cc2)c(OC)c1,-3.54,
CCC[S+]([O-])c1ccc2[nH]c(NC(=O)OC)nc2c1 (stereo not given),68.9,
O=C(O)c1ccccc1C(=O)Nc1ccc(-c2ccccc2)cc1,54.2,
Cc1c(Cl)cccc1S(=O)(=O)Nc1nc(CC(=O)N2CCN(C)CC2)cs1,4.81,
CSCC[C@H](NC(=O)[C@H](CC(C)C)NC(=O)[C@@H](Cc1c[nH]c2ccccc12)NC(=O)[C@H](Cc1ccccc1)N(C)C(=O)[C@@H](Cc1c[nH]c2ccccc12)NC(=O)[C@@H](N)CCCNC(=N)N)C(N)=O (H-R[dW][NMeF][dW]LM-NH2),-6.35,
CNC(=O)c1cccc2cc(Oc3ccnc4cc(OCC5(N)CC5)c(OC)cc34)ccc12,11.4,
c1cc(-c2cnn3cc(-c4ccc(OCCN5CCCCC5)cc4)cnc23)ccn1,60.7,
c1ccc(-c2cnn3cc(-c4ccc(OCCN5CCOCC5)cc4)cnc23)cc1,78.4,
C[C@H](Nc1cc(NS(=O)(=O)N2CCC2)nc(SCc2cccc(F)c2F)n1)[C@@H](O)CO,-3.66,
COc1cc(OC)c(/C=C2/C(=O)Nc3ccccc32)c(OC)c1,-2.63,
O=C1C[C@@]2(C(=O)N1)C(=O)N(Cc1ccc(Br)cc1F)C(=O)c1cccn12,-2.35,
COc1cc(C(=O)NCCCCCC(=O)O)cc(OC)c1OC,-4.19,
N=C(Nc1ccccc1)c1cccs1,14.8,
O=C(NN1C(=O)[C@@H]2[C@@H]3C=C[C@@H]([C@H]4C[C@@H]34)[C@@H]2C1=O)c1ccc(C(F)(F)F)cc1,3.03,
COC(=O)c1cc(OC)c2c(c1-c1c(CO)cc(OC)c3c1OCO3)OCO2,-0.94,
O=c1cc(-c2ccc(O)c(O)c2)oc2cc(O)cc(O)c12,51.1,
O=C(NCc1ccc(OC(F)(F)F)cc1)C1c2ccccc2C(=O)N1C1CCOCC1 (stereo not given),1.11,
"COLISTIN SULFATE, CHEMBL6067482",,-5.33% and -3.72%
Cn1c(/C=C/C(=O)NO)ccc1/C=C/C(=O)c1cccc(F)c1,76.3,
CN(C)c1cc(CNCC(C)(C)C)c(O)c2c1C[C@H]1C[C@H]3[C@H](N(C)C)C(O)=C(C(N)=O)C(=O)[C@@]3(O)C(O)=C1C2=O,-4.38,
CCC(C)C(N)C1=NC(C(=O)N[C@@H](CC(C)C)C(=O)N[C@H](CCC(=O)O)C(=O)N[C@H](C(=O)N[C@H]2CCCCNC(=O)[C@H](CC(N)=O)NC(=O)[C@@H](CC(=O)O)NC(=O)[C@@H](Cc3cnc[nH]3)NC(=O)[C@@H](Cc3ccccc3)NC(=O)[C@@H]([C@H](C)CC)NC(=O)[C@@H](CCCN)NC2=O)[C@@H](C)CC)CS1 (stereo not given in full) (X4-L[dE]IK[dOrn][dI][dF][dH][dD]N; lactam 4-C),25.1,
CCC1OC(=O)CC(O)C(C)C(OC2OC(C)CC(N(C)C)C2O)C(CC=O)CC(C)C(=O)/C=C/C2(C)OC2C1C (stereo not given),10.6,
Cc1nc(NS(=O)(=O)c2ccc(N)cc2)oc1C,32.6,
Cn1ncc2c(N3CCOCC3)nc(-c3cccc(O)c3)nc21,-1.99,
